About 83,000 compounds went through this panel and 20% of them were active in at least one assay; those are over-represented in the sample as a whole.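 Cells were grown in 96-well plates and exposed to the test compound at a single concentration for 48 hours; results are reported as percent growth, with values below 10 considered active.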 Values without a mark were called inactive. Active and inactive are the calls of the source.
Tests used:
Assay in all cases: NCI-60 one-dose screen, 48 h (100 = growth as untreated, 0 = no growth, -100 = all killed)
Conditions in all cases: 10 µM unless noted
T-47D breast = test system: T-47D breast
BT-549 breast = test system: BT-549 breast
MDA-MB-435 melanoma = test system: MDA-MB-435 melanoma
SW-620 colon = test system: SW-620 colon
MCF7 breast = test system: MCF7 breast
HCT-116 colon = test system: HCT-116 colon
HCC-2998 colon = test system: HCC-2998 colon
KM12 colon = test system: KM12 colon

| Compound | growth (T-47D breast) | growth (BT-549 breast) | growth (MDA-MB-435 melanoma) | growth (SW-620 colon) | growth (MCF7 breast) | growth (HCT-116 colon) | growth (HCC-2998 colon) | growth (KM12 colon) |
| --- | --- | --- | --- | --- | --- | --- | --- | --- |
| CC(C)c1ccc(NC(=O)Nc2ccc(NC(=O)CCCC(=O)NOCc3ccccc3)cc2)cc1 | 59.3% | 106% | 89.1% | 107% | 80.2% | 93.4% | 66% | 94.4% |
| COc1ccc2c(c1)c(-c1noc(C(=O)c3cn(C)c4ccc(Br)cc34)n1)cn2C | 90% | 99.3% | 114% | 105% | 93% | 92.4% | 100% | 106% |
| CC(O)c1cnc(/C=C2\SC(=S)N(Cc3ccccc3)C2=O)s1 (configuration not stated) | 41.7% | 86.9% | 25.3% | 39.7% | 27.4% | 20.2% | 107% | 30.3% |
| C=C1C(=O)O[C@H]2[C@H]1CC/C(COC(=O)N[C@H]1C[C@H](O[C@H]3C[C@](O)(C(=O)CO)Cc4c(O)c5c(c(O)c43)C(=O)c3c(OC)cccc3C5=O)O[C@@H](C)[C@H]1O)=C\CC[C@@]1(C)O[C@@H]21 | 29.7% | 22.7% | 66% | 1.42% (active) | 12.1% | 7.69% (active) | 99.3% | 90.1% |
| N#CC1CCc2c(c(-c3cn[nH]c3C(F)(F)F)nc3c(F)cc4[nH]ncc4c23)C1 (configuration not stated) | 1.96% (active) | -11.6% (active) | 7.99% (active) | 8.48% (active) | 12.9% | 5.5% (active) | 44% | 13.6% |
| O=C(CSc1nc2ccc([N+](=O)[O-])cc2[nH]1)Nc1ccc(F)cc1 | 16.6% | 65.2% | 53.1% | 86% | 62.1% | 54.7% | 75.7% | 64% |
| COC(=O)c1cc(-c2ccc(OC)cc2)[nH]c1N/N=C/c1c(Cl)cccc1Cl | 45.5% | -9.36% (active) | -54.7% (active) | 9.62% (active) | 1.03% (active) | -64.5% (active) | 67.4% | 2.76% (active) |
| O=C1/C(=C/c2ccc(Cl)cc2)COc2ccc(O)c(O)c21 | -14.8% (active) | 5.45% (active) | 1.56% (active) | -9.64% (active) | 9.76% (active) | 0.395% (active) | 5.98% (active) | -2.9% (active) |
| O=C(CSc1nc(-c2ccccc2)[nH]c1S(=O)(=O)c1ccccc1)NC1CC1 | 46.3% | 105% | 108% | 104% | 65.2% | 94.2% | 69% | 100% |
| Cn1c(=O)c2[nH]c(N/N=C/c3ccccc3Br)nc2n(C)c1=O | 108% | 99% | 113% | 109% | 91.4% | 103% | 118% | 98.6% |
| N#Cc1cccc(NC(=O)c2oc3ccccc3c2-c2cnn(-c3ccccc3)c2)c1 | 49.6% [50 µM] | 72.5% [50 µM] | 97.9% [50 µM] | 89% [50 µM] | 57.3% [50 µM] | 70.9% [50 µM] | 71.1% [50 µM] | 81.5% [50 µM] |
| Cc1oc(-c2ccc(Cl)cc2)nc1/C=C/C(=O)c1ccccc1 | 79.5% | 84.8% | 103% | 104% | 49.9% | 99.5% | 103% | 100% |
| COc1cc(-c2nc(SCC(C)C)nc(Nc3cccc4ccccc34)c2C#N)cc(OC)c1OC | 70.3% | 110% | 99.3% | 95.3% | 94% | 37.7% | 118% | 97.5% |
| C#Cc1cccc(Nc2ncnc3ccc(-c4cncc(NS(C)(=O)=O)c4)cc23)c1 | -5.8% (active) | 19.2% | 44.8% | 31.1% | 10.9% | 11% | 45.5% | 36.1% |
| O=C1C(Cl)=C(Nc2ccc(O)cc2)C(=O)N1Cc1ccc(Cl)cc1 | 66.5% | 43.2% | -30.6% (active) | 17.6% | 18.1% | 30.9% | 79.9% | 14.9% |
| O=Cc1ccc([N+](=O)[O-])s1 | 82.8% | 102% | 110% | 62.5% | 47% | 46.4% | 100% | 102% |
| C=CCn1cc(-c2nc3ccccc3s2)c2cc(-c3ccc4c5c(cccc35)C(=O)N(N)C4=O)ccc21 | 78.2% | 94.4% | 103% | 98.5% | 75.2% | 96.6% | 102% | 100% |
| O=S(=O)(Nc1cc(Br)c(O)c2ccccc12)c1ccc(F)cc1 | 6.12% (active) | 100% | -90.4% (active) | 104% | 49.1% | 51% | 97.8% | 86.4% |
| O=C(NNC(=O)c1ccc(-n2cc(-c3ccccc3)nn2)cc1)Nc1ccccc1 | 102% | 97.9% | 105% | 101% | 99.4% | 94.3% | 116% | 107% |
| Cc1noc(C)c1C(=O)OCc1coc2ccccc2c1=O | 28% | 69.2% | 59.8% | 32.1% | 49.6% | 41.4% | 105% | 95.8% |
| CCCCOC(=O)OCc1cc(=O)c(O)co1 | 90.8% | 110% | 102% | 103% | 94.5% | 106% | 106% | 104% |
| CC(C)=NNc1ccccn1 | 15.4% | 62.5% | 55.2% | 26.2% | 18% | 23.6% | 48.1% | 38.2% |
| C#Cc1cccc(Nc2ncnc3ccc(-c4cnc(N)nc4)cc23)c1 | 5.19% (active) | 28.9% | 43.2% | 60.9% | 15.7% | 47.9% | 64.7% | 68.6% |
| COc1ccccc1Nc1nc2c(s1)C1=CC[C@H]3[C@@H]4CC[C@H]([C@H](C)CCCC(C)C)[C@@]4(C)CC[C@@H]3[C@@]1(C)CC2 | 105% | 110% | 103% | 101% | 113% | 102% | 101% | 101% |
| C[C@]12C=CC(=O)C=C1CCC1C2[C@@H](O)C[C@@]2(C)C1CC[C@]2(O)C(=O)COC(=O)CCC(=O)O (some centres not stated) | 111% | 89.7% | 99.9% | 105% | 96.5% | 107% | 110% | 109% |
| S=C1CCSC(=S)N1CCCN1C(=S)CCSC1=S | 35% | 89.4% | 59.6% | 53% | 20.8% | 43% | 96.2% | 82.7% |
| COc1ccc2cc(C(=O)c3coc4ccc(O)cc34)ccc2c1 | 84.2% | 94.2% | 104% | 116% | 37.5% | 94% | 103% | 90.3% |
| CS(=O)(=O)Nc1cc(-c2ccc3ncnc(Nc4c(Cl)ccc5c4OCO5)c3c2)cnc1Cl | -30.6% (active) | -26% (active) | -24.9% (active) | 2.07% (active) | 0.196% (active) | -22.6% (active) | -36% (active) | -39.7% (active) |
| Cn1cccc1C(=O)C1C(c2cccc([N+](=O)[O-])c2)C2C3CCCCC3CN2C12C(=O)Nc1ccc(Cl)cc12 (configuration not stated) | 36.7% | 53.6% | 56.3% | 54.7% | 34.1% | 14.9% | 64.5% | 42.3% |
